Test results: PubChem BioAssay (NCI)
“And” between values parts separate entries of the source, which are not always exact repeats. Equal entries are not always repeated. This is part of a sample that, as a whole, favours compounds with a hit. Of some 79,000 tested, about 15% had one in any assay. A structure can be active in one record and inactive in another. The source made the active and inactive calls. No stated cut-off is given here; in the data, active means growth inhibition above about 70%; inactive means the rest.

Experiments:
[1] = NCI Yeast Anticancer Drug Screen. Data for the rad50 strain (AID 155);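 further: 0% = growth of vehicle-only cultures of the same strain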; details: S. cerevisiae rad50 strain growth inhibition; at 50.0 µM; stronger effect = higher value
Procedure, shortened: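 Growth of the mutant yeast was measured after compound exposure and referenced to vehicle-treated cultures.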

[2] = NCI Yeast Anticancer Drug Screen. Data for the mec2-1 strain (AID 157); details: S. cerevisiae mec2-1 strain, at 50.0 µM, stronger effect = higher value
Procedure, shortened: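 Using mec2-1 yeast: add compound, measure growth, express inhibition versus vehicle-treated cultures.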

[3] = NCI Yeast Anticancer Drug Screen. Data for the sgs1 mgt1 strain (AID 161);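 further: 0% = growth of cultures given vehicle only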; details: S. cerevisiae sgs1 mgt1 strain, at 50.0 µM, stronger effect = higher value
Procedure, shortened: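 This yeast growth screen uses a strain with defined DNA-repair lesions; compound-treated growth is compared with vehicle-treated growth.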

[4] = NCI Yeast Anticancer Drug Screen. Data for the cln2 rad14 strain (AID 165);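 further: 0% = growth equal to vehicle treated cultures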; details: S. cerevisiae cln2 rad14 strain, at 50.0 µM, stronger effect = higher value
Procedure, shortened: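 Yeast strain cln2 rad14, bearing defects in cell cycle control and DNA repair, serves as the test system; values reflect growth inhibition compared with vehicle.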

[5] = NCI Yeast Anticancer Drug Screen. Data for the bub3 strain (AID 167); details: S. cerevisiae bub3 mutant strain, at 50.0 µM, stronger effect = higher value
Procedure, shortened: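 Whole-cell yeast assay. The mutant strain was incubated with compounds, and growth inhibition was determined by comparison with vehicle-treated cells.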

[6] = NCI Yeast Anticancer Drug Screen. Data for the mlh1 rad18 strain (AID 175); details: S. cerevisiae mlh1 rad18 strain growth inhibition; at 50.0 µM; stronger effect = higher value
Procedure, shortened: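 Steps: expose repair-defective yeast to compound; measure growth; express inhibition against vehicle-treated controls.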

Measured: growth inhibition

O=C(NC(=O)C(C(=O)c1ccccc1)c1ccccc1)c1ccccc1 (stereo unspecified)
inactive: [1] -3.95% and 2.65% | [2] 2.1% and -1.35% | [3] -6.9% and -12.2% | [4] 0.15% and 9.9% | [5] 5.6% and -4.05% | [6] -5.05% and -6.25%

c1ccc(Cc2nc3ccccc3[nH]2)cc1
inactive: [1] -13.5% and -2.5% | [2] -33.8% and -4.1% | [3] -10.4% and -18.9% | [4] -4.9% and 2.65% | [5] -28.8% and -13.8% | [6] 0.7% and -16.4%

O=CC(O)C(O)C(OC1OC(CO)C(O)C(O)C1O)C(O)CO (stereo unspecified) (tested in a mixture with another compound)
94.3% (active) and 55.4% (inactive): [3]
95.3% (active) and 49.9% (inactive): [6]
96.5% (active) and 36.4% (inactive): [2]
active: [4] 93.8% and 78.4% | [5] 98.2% and 80.7%
89.5% (active) and 38% (inactive): [1]

CC(C)N=C(N)C(N)=NC(C)C
inactive: [1] 20.1% and -65.4% | [2] -18% and 6.55% | [3] -2.5% and -13.2% | [4] -67.2% and -46.5% | [5] 1.8% and -11.1% | [6] -14.6% and -16.9%

COc1cc(C2c3cc4c(cc3C(OC(=O)c3ccc[n+](C)c3)C3COC(=O)C23)OCO4)cc(OC)c1OC (stereo unspecified)
inactive: [1] -16.2% and -3.1% | [2] -11.3% and 8.1% | [3] -11.3% and 2.3% | [4] -17.5% and -1.65% | [5] 13.1% and 41.8% | [6] 5.45% and 9.45%

[B]C(=O)NC(CC(C)C)C(=O)NC1c2ccsc2C(=O)C1O (stereo unspecified) (tested in a mixture with another compound)
inactive: [1] 3.05% and 4.2% | [2] 18.6% and 22.4% | [3] 12.1% and 2.9% | [4] 2.9% and 16.6% | [5] 32.3% and 33.1% | [6] -16.1% and -21.4%

Oc1ccc(-c2ccc(O)cc2)cc1
inactive: [1] 36.2% and -18.6% | [2] 2.45% and -3.75% | [3] 7.4% and -17.4% | [4] 19.9% and -27.9% | [5] 11.9% and 12.9% | [6] 13.8% and 19.3%

CCOc1ccc(C=O)cc1OC
inactive: [1] -29.6% and -0.5% | [2] -53.1% and -10.4% | [3] -52.6% and 0.25% | [4] -6.4% and 4.25% | [5] -26.9% and -0.4% | [6] -11.4% and 0.1%

OCC(O)C(O)C(O)C(O)[C@@H](O)c1nc2ccccc2[nH]1 (stereo partly specified)
inactive: [1] -5.1% and -12.2% | [2] 3% and -0.15% | [3] -2.75% and -4.4% | [4] -34.5% and -16.2% | [5] 2.8% and 21.2% | [6] -3.8% and 12.2%

CN(C)c1ccc(/C=C2\c3ccccc3-c3ccc([N+](=O)[O-])cc32)cc1
inactive: [1] 20.9% and 6.65% | [2] -9.8% and -6.75% | [3] -21.1% and -11% | [4] -27.2% and -8.2% | [5] -19.6% and 4.45% | [6] -4.35% and 8%

OC(CBr)C(O)C(O)C(O)CBr (stereo unspecified)
inactive: [1] 13.9% and 16.8% | [2] 7.6% and -4.25% | [3] 4.15% and -11.3% | [4] 8.75% and -9.4% | [5] -10.8% and 0.2% | [6] -13% and -11.9%

CC(C)C(=O)/C=C/c1ccccc1
inactive: [1] 11.1% and 21.2% | [2] -2.4% and -2.75% | [3] 10% and -5.25% | [4] 18.2% and -12.6% | [5] 7.7% and -3.95% | [6] 17.8% and 8%

COc1ccc2c(=O)c(C)c(-c3ccccc3)oc2c1CN(C)C
inactive: [1] 5.85% and -33.4% | [2] -40.1% and -38.5% | [3] 10.3% and -26.6% | [4] 9.8% and -0.05% | [5] -22.6% and -24.3% | [6] 2% and -28.3%

COC(=O)/C(Cc1cccc(OC(C)=O)c1C(=O)OC)=N/O
inactive: [1] -8.8% and 2.95% | [2] 16.2% and 12.4% | [3] 9.25% and -3.7% | [4] -10.5% and -99.8% | [5] -8.75% and 12.7% | [6] -13.2% and 3.55%

CCOC(=O)C(N)Cc1ccc(O)cc1 (stereo unspecified)
inactive: [1] 16% and 0.4% | [2] 8.05% and 6.55% | [3] -0.85% and -11.8% | [4] 6.25% and -19.6% | [5] 10.7% and 1.75% | [6] 23.4% and -1.7%

O=C(CC(=O)Nc1ccccc1)Nc1ccccc1
inactive: [1] -3.55% and 32.1% | [2] -21% and 0.2% | [3] -5.95% and 23.4% | [4] 8.5% and 5.5% | [5] -28.6% and -1.65% | [6] -5.55% and 20.8%

NC(N)=S
inactive: [1] -10.2% and 7% | [2] -2.4% and -11.8% | [3] -6.1% and 9% | [4] 32.8% and 1.9% | [5] 3.75% and 3.8% | [6] 0.35% and -9.45%

O=c1[nH]c(=O)n(C2OC(CO)C(O)C2O)c2nccnc12 (stereo unspecified)
inactive: [1] 10.5% and 5.1% | [2] 8.9% and 4.95% | [3] 0.55% and -5.75% | [4] 26.8% and 2.95% | [5] -13.2% and -20.9% | [6] 4.55% and -11.4%

O=C(O)C1C2OC(C(Br)C2Br)C1C(=O)O (stereo unspecified)
inactive: [1] -12.3% and -7.9% | [2] 15.1% and -12.1% | [3] -2.45% and -26.4% | [6] 13.9% and -0.15%
94.5% (active) and -11.8% (inactive): [5]
71.8% (active) and 12.1% (inactive): [4]

CN1C/C(=C\c2ccccc2[N+](=O)[O-])C(=O)/C(=C/c2ccccc2[N+](=O)[O-])C1
inactive: [1] -3.7% and -14.4% | [2] 14.9% and 28.8% | [3] 25.6% and -49% | [4] 4.85% and -8.9% | [5] 13.7% and 21.4% | [6] 16.8% and -29.1%

O=[N+]([O-])c1ccc2[nH]c(=S)[nH]c(=S)c2c1
inactive: [1] -27.1% and 17.1% | [2] -49.4% and 35.7% | [3] 5.25% and 51% | [4] 7.7% and 36.5% | [5] -5.7% and -1.3% | [6] 12.2% and 16.4%
